Data taken from PubChem BioAssay AID1645860 (Buhrlage Lab, Dana-Farber Cancer Institute and Novartis …, 2021).
The whole screen tested about 47,000 compounds, of which about 2,500 (5.3%) were called active. Cut-off read from the data, not from the text of the source: active = inhibition above about 30%; inactive = the rest. The entries come from a sample that favours actives as a whole.

Biological target: Ubiquitin carboxyl-terminal hydrolase 30 (Homo sapiens) (UniProt Q70CQ3)
Experiment: blocks human USP30 ubiquitin-rhodamine cleavage (AID 1645860)
Details: purified USP30, Ub-rhodamine cleavage fluorescence; at 25 µM; stronger effect = higher value

Ubiquitin carboxyl-terminal hydrolase 30 (Homo sapiens), sequence (Q70CQ3 whole entry, looked up): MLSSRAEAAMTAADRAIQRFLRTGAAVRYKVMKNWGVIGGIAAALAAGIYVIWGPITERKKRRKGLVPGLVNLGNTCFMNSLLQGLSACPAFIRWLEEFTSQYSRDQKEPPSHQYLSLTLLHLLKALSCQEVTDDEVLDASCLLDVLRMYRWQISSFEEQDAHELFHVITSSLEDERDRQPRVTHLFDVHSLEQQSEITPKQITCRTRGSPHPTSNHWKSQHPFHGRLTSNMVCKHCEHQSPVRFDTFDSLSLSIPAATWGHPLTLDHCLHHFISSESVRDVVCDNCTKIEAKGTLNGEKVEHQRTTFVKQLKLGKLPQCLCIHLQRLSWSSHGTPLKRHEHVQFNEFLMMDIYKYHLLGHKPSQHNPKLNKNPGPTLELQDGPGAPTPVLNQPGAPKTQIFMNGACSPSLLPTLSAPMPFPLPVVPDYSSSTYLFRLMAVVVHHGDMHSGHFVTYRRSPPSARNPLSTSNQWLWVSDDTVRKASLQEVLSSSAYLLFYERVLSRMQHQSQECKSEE

inhibition, inactive:
O=C(CCCn1c(=O)c2ccccc2n(Cc2ccccc2F)c1=O)NC1CCCC1 15.8%
Cc1ccccc1OCC(=O)Nc1c(C)nc2scc(C)n2c1=O 2.51%
Cc1cc(O)c(=O)cc2c1C[C@H]1CC(C)(C)/C=C/C[C@@]3(C)Oc4cc(=O)c(O)cc(C)c4C[C@@H]3C[C@H](O)[C@]1(C)O2 -161%
CNc1nc(C2CCCN(C(=O)C3CCCCC3)C2)nc2c1CNCC2 (stereo not drawn) -11.2%
COc1ccc(C(CNC(=O)c2oc3ccccc3c2C)N2CCOCC2)cc1 (stereo not drawn) 0.732%
O=C(C1CCCCC1)N1CCCC(c2ccnc3ncnn23)C1 (stereo not drawn) 21.7%
CNc1cc(C)nc(C2CN(C(=O)c3ccnn3C(C)C)CCO2)c1 (stereo not drawn) 15.8%
O=C(Nc1ccccc1F)C1CCCN(c2nnc3ccccn23)C1 (stereo not drawn) 8.96%
Cc1c(S(=O)(=O)N2CCCCC2)c(C)n(C)c1-c1nnc(C2CCC2)o1 3.55%
CCN1CCN(C(=O)c2cnn(-c3cc(-c4nc(C5CC5)no4)ccn3)c2C)CC1 1.81%
COc1ccc(NC(=O)Cc2noc(-c3cccc(OC)c3)n2)cc1 -26.6%
O=C(CCC(=O)N(c1ccccc1)c1ccccc1)Nc1ccccc1 -16.4%
Cc1ccc(N(C)C(=O)C2CCC(=O)N2S(=O)(=O)c2ccccc2)cc1 (stereo not drawn) 20.6%
Cc1ccc(S(=O)(=O)CC(=O)Nc2sc(C)c(C)c2C(N)=O)cc1 -97.7%
COc1ccc(CN[C@H]2[C@H](O)[C@H](O)C[C@@H]2c2ccccc2)cn1 -17.6%
Cc1cc2oc(C(=O)Nc3ccc4c(c3)NC(=O)CO4)c(C)c2cc1Cl 19.5%
COc1ccccc1CCNC(=O)c1cccc(N2C(=O)C(C)(C)CS2(=O)=O)c1 -7.58%
O=C(Nc1ccc(Cl)cc1)C1C2C=CC3(O2)C1C(=O)N(CCc1ccccc1Cl)C3C(=O)NC1CCCCC1 (stereo not drawn) 29.8%
COc1ccc(-c2cc(C(F)F)n3ncc(C(=O)N(C)Cc4c(C)nn(C)c4C)c3n2)cc1 -14.7%
Cc1nc(-c2ccc(C)c(S(=O)(=O)NC3CCCC3)c2)cs1 -1.27%
CCCOc1ccc(CNC(=O)C2CCCN(c3nnc(N4CCCC4=O)s3)C2)cc1 (stereo not drawn) 5.69%
O=C(NC1CCCCCC1)c1nc(Cn2cnc3ccccc3c2=O)no1 9.85%
CCc1noc(-c2c(C)cc(C)n2CC(=O)NCc2cccc(F)c2)n1 19.8%
Cc1ccc(-n2c(SCC(=O)N3CCOCC3)nnc2-c2cc3ccccc3o2)cc1 -10.7%
Nn1c(SCC(=O)Nc2ccccc2F)nnc1-c1n[nH]c2c1CCC2 -0.125%
Cn1c(=O)c2c(ncn2CC(=O)OCc2cccc([N+](=O)[O-])c2)n(C)c1=O 13.8%
COc1ccc(C2=NC3(CCN(Cc4cccc(F)c4)CC3)NC2=O)cc1 -23.4%
Cc1nc(C)n(CC2CCCCN2Cc2ncc(C(C)(C)C)o2)n1 (stereo not drawn) -97.5%
COc1cccc(C(=O)Nc2nccn(-c3cccc(F)c3)c2=O)c1 0.051%
Cc1ccc(N2CCn3c(nc4ccccc43)C2)cc1NS(C)(=O)=O -304%
Cc1ccc(-c2nc(-c3cccc(-c4ccnn4C)c3)no2)cc1 4.68%
O=C(C1CCOCC1)N1CCc2nc3ccccc3n2C(Cc2ccccc2)C1 (stereo not drawn) 8.3%
CN(CCc1ccccn1)CC(=O)N1CCc2ccccc21 -0.887%
Cc1ccc(-c2nc(C(=O)N3CCN(c4ccccn4)CC3)cs2)n1C -26.2%
CCC(Oc1ccccc1)C(=O)NCc1ccc2c(c1)OCO2 (stereo not drawn) 21.1%
COc1cc2[nH]c(=O)n(Cc3ccc(C(=O)N4CCN(c5ccccn5)CC4)cc3)c(=O)c2cc1OC 9.66%
CC1CCC(NC(=O)Cn2c(=O)[nH]c3ccccc3c2=O)CC1 (stereo not drawn) 26.9%
COc1cc(C(=O)Nc2ccc(-c3nc4cnccc4o3)cc2)cc(OC)c1OC 14.2%
COC(=O)c1cc(NC(=O)c2cccnc2)ccc1N1CCOCC1 -17.6%
O=C(COC(=O)C1CCN(S(=O)(=O)c2c(Cl)cccc2Cl)CC1)Nc1ccc2c(c1)CCC2 11.6%
O=C(Cc1nc(-c2ccccn2)n[nH]1)NC1CCCCCC1 -21.9%
CC(=O)C[n+]1cc(-c2ccc(C)cc2)n2c1CCC2 5.82%
COc1cc(OC)cc(C(=O)Nc2cccc(CCc3nc4ccc(C)cc4[nH]3)c2)c1 26%

inhibition, active:
Cc1nc(-c2ccc(C)c(S(=O)(=O)NCc3ccccc3Cl)c2)cs1 34.4%
Cc1ccccc1NC(=O)Cc1csc2nc(-c3ccc(F)cc3)cn12 88.4%
O=C1C(O)=C(c2ccc(O)c(O)c2)C(=O)C(O)=C1c1ccccc1 50.5%
Cc1ccc(CNC(=O)c2cc(=O)nc3sc(N4CCCC(C)C4)nn23)cc1 (stereo not drawn) 30.1%
Cn1cc(-c2nc(C(=O)Nc3ccc(F)cc3)cs2)c2cccnc21 62.1%
O=C(NCCc1ccccc1)c1ccc2c(=O)n(Cc3ccco3)c(=O)n(Cc3cccc([N+](=O)[O-])c3)c2c1 66.4%
CCc1nc(SCC(=O)Nc2cccc3ccccc23)c2oc3ccccc3c2n1 47.2%
Clc1cc2nc(N3CCN(c4ccccn4)CC3)c3nncn3c2cc1Cl 36.4%
CC(C)c1ccc(NC(=O)C[n+]2cc(-c3ccc(F)cc3)n3c2CCC3)cc1 41.8%
Nc1ccc(C(=O)OCC(=O)NC2CCCc3ccccc32)cc1[N+](=O)[O-] (stereo not drawn) 31.6%
